Assay outcomes from PubChem BioAssay.
GIRK2 act: Activators of human GIRK2-containing channels; 34,000 tested, under 10 active; P48051; activation (% efficacy), % for hits at 37.5 µM; HEK293 GIRK2/NPY4 cells, thallium flux fluorescence;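 active means primary screen hit, no activity in plain HEK293 cells, and in GIRK2-only cells above 5% efficacy rising with concentration; inactive means the rest, including fluorescent compounds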;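 further: efficacy is normalized control-subtracted fluorescence 15 s after thallium addition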
AMPAR-TARP mod: modulates AMPAR-stargazin complexes; HEK293 GluA2+stargazin, membrane potential dye (FDSS), glutamate EC50; hits were called plate by plate, in both directions; hit rate 3.5% among 40,000; AID 1259245; calls only at 30 µM;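 active means any of four per-well response measures lying three or more SD from its plate-wide compound average, in either direction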
Of the large screens only hits and unclear results are named; the others gave an inactive call. Many of the other results were omitted from the sample, so hits are more common in it than they were.

O=C(Nc1ccc(CC(=O)N2CCCC2)cc1)c1cccc(F)c1	none
CCOc1ccc(S(=O)(=O)Nc2cc(Cl)ccc2O)cc1C	none
Cc1ccc(-n2nc3c(c2-n2cccc2)CN(C(=O)c2ccno2)C3)cc1C	none
COc1ccc(-c2noc(CSc3nc4ccccc4c(=O)n3Cc3ccco3)n2)cc1OC	AMPAR-TARP mod active (no result: GIRK2 act)
COc1ccc(CCC(=O)N2CCN(c3nccn3-c3cccc(Cl)c3)CC2)cc1	none
NC(=O)c1ccsc1NC(=O)C1CCCCC1	none
CCC(=O)Nc1sc2c(c1-c1nc3ccccc3s1)CCN(Cc1ccccc1)C2	none (no result: GIRK2 act)
O=C(Cc1cccc2ccccc12)NCCS(=O)(=O)N1CCN(c2ccccn2)CC1	none
COc1cc([N+](=O)[O-])ccc1NC(=O)c1ccc(=O)n(Cc2cccc(C(F)(F)F)c2)c1	none
O=C(CSc1nc(-c2ccco2)cc(C(F)(F)F)n1)N1CCCCCC1	AMPAR-TARP mod active (no result: GIRK2 act)
Cc1ccc(OCC(O)Cn2c(N3CCN(C)CC3)nc3c2c(=O)n(C)c(=O)n3C)cc1C (stereo not given)	AMPAR-TARP mod active (no result: GIRK2 act)
O=C(Cc1c[nH]c2ccccc12)N1CCC(c2nnc(-c3ccco3)s2)CC1	none
CCc1c(C#N)c(SCCC(=O)NCc2ccc3c(c2)OCO3)nc2c1C(=O)CC(C)(C)C2	none
O=C(CC1CCCCN1S(=O)(=O)c1ccccc1)NC1CCCCC1 (stereo not given)	AMPAR-TARP mod active (no result: GIRK2 act)
CCOc1ccc(NC(=O)CN2N=NC3C(=O)N(c4ccc(C)cc4)C(=O)C32)cc1 (stereo not given)	none
O=C(Nc1cc(-c2cccs2)nn1CCO)c1cc2ccccc2oc1=O	none
N#Cc1cccc(NC(=O)CSc2ncc(S(=O)(=O)c3cccs3)c(N)n2)c1	none
O=S(=O)(NCCCN1CCOC(c2ccccc2)C1)c1cc(F)ccc1F (stereo not given)	none (no result: AMPAR-TARP mod)
Cc1cc(C)cc(C(=O)NCCCn2nc(-c3cccs3)ccc2=O)c1	none
Cc1cc(F)ccc1S(=O)(=O)NCC1CCN(C2CCCC2)CC1	none
CN1C(=O)Cc2cc(NC(=O)Nc3cccc(Cl)c3)ccc21	AMPAR-TARP mod active
O=C(Cn1c2c(c3ccccc31)CCC2)NCC1CCS(=O)(=O)C1 (stereo not given)	AMPAR-TARP mod active
Cc1ccc(NCCNC(=O)Nc2ccccc2)nn1	none (no result: GIRK2 act)
COc1cn(CC(=O)NCc2ccccc2)c(CSc2nc(C)cc(C)n2)cc1=O	none
COc1ccc2c(=O)c(-c3ccccc3OC)coc2c1	AMPAR-TARP mod active
CCc1ccc(-n2nnnc2SC(C)C(=O)Nc2ccccc2OC)cc1 (stereo not given)	none (no result: GIRK2 act)
COc1ccc(S(=O)(=O)N2CCC(c3ccsc3)CC2)cc1C	none
Cc1ccc(Nc2cc(N3CCN(C(=O)c4ncccn4)CC3)nc(C)n2)cc1	AMPAR-TARP mod active
CC(=O)OC(Cn1nc(C)cc1C)Cn1c2ccccc2c2ccccc21 (stereo not given)	none
COc1cccc(C(CNC(=O)COc2ccccc2)N2CCOCC2)c1 (stereo not given)	AMPAR-TARP mod active
